From the supplement of paper PMC10849652
Targets with a hit are over-represented here; the source holds about 7,900 in all. About 0.6% of all pairs of compound and target were hits.

compound: CN1CCc2c(c3ccccc3n2Cc2ccc(C(=O)NO)cc2)C1 [Tubastatin A]; test: log2 fold change, soluble protein after heating vs DMSO (PISA); higher = thermal stabilisation; K562 cells, 10 uM, 30 min; active = over 0.2 and 3.5 SD of the protein, either way, in both replicates (recomputed)
In short: (§1)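 K562 cells at 2×10^6 cells/mL were exposed to 10 μM compound for 30 min, then aliquots were heated for 3 min across 48°C-58°C, pooled, and extracted in PBS containing 0.5% NP-40 at 4°C. The supernatant after 21,000xg for 90 min was taken as soluble protein and measured by TMTpro 16plex LC-MS/MS with channel sums equalised. Thermal stability is reported relative to control samples, with values from duplicates. Fold changes are given on a log2 scale.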

Sequence of UniProt Q14978 (Q14978 whole entry, looked up): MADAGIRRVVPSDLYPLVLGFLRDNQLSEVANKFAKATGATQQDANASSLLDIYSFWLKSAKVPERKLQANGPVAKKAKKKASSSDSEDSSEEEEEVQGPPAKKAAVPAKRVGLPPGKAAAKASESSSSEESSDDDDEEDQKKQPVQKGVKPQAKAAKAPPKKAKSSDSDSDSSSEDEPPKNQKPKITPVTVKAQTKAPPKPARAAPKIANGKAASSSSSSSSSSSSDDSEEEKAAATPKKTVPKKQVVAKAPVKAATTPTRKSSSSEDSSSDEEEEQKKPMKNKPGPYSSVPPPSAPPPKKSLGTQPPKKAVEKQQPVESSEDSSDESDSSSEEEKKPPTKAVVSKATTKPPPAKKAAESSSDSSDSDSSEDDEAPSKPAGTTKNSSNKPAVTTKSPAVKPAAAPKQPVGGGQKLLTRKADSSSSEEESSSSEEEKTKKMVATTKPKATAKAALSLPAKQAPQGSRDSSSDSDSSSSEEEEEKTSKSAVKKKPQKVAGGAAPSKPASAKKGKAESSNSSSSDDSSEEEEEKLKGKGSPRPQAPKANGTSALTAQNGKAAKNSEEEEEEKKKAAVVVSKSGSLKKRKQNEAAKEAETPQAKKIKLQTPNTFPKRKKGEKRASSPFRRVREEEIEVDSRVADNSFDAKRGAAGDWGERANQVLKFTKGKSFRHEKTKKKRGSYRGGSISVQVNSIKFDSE
Sequence of UniProt Q12968 (Q12968 whole entry, looked up): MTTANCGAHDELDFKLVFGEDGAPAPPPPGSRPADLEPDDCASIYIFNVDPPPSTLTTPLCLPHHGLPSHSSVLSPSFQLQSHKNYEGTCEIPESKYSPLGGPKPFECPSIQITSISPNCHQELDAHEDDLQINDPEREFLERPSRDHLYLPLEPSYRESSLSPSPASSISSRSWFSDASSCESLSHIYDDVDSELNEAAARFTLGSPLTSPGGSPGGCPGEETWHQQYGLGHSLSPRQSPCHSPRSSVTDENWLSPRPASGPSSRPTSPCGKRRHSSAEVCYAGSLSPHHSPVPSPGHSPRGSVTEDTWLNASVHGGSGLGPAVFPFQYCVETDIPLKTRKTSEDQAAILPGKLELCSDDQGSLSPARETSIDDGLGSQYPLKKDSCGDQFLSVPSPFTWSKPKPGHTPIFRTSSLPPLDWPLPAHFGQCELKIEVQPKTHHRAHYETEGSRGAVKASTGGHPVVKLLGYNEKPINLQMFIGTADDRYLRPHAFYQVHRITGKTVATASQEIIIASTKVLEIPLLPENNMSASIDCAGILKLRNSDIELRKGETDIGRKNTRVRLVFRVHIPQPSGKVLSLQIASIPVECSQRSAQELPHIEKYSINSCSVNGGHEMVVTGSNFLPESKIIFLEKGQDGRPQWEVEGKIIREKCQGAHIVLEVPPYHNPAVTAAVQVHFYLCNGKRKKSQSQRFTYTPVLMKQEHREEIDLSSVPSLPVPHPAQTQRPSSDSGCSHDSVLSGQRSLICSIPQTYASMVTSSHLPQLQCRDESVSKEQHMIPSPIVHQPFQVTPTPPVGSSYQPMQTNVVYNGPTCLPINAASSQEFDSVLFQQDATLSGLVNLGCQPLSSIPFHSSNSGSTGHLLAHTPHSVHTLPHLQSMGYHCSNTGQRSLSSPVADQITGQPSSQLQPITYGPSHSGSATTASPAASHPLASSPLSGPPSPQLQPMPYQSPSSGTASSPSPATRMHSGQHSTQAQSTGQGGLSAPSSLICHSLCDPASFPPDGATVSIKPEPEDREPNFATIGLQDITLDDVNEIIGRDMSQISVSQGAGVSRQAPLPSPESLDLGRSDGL
Sequence of UniProt Q12769 (Q12769 whole entry, looked up): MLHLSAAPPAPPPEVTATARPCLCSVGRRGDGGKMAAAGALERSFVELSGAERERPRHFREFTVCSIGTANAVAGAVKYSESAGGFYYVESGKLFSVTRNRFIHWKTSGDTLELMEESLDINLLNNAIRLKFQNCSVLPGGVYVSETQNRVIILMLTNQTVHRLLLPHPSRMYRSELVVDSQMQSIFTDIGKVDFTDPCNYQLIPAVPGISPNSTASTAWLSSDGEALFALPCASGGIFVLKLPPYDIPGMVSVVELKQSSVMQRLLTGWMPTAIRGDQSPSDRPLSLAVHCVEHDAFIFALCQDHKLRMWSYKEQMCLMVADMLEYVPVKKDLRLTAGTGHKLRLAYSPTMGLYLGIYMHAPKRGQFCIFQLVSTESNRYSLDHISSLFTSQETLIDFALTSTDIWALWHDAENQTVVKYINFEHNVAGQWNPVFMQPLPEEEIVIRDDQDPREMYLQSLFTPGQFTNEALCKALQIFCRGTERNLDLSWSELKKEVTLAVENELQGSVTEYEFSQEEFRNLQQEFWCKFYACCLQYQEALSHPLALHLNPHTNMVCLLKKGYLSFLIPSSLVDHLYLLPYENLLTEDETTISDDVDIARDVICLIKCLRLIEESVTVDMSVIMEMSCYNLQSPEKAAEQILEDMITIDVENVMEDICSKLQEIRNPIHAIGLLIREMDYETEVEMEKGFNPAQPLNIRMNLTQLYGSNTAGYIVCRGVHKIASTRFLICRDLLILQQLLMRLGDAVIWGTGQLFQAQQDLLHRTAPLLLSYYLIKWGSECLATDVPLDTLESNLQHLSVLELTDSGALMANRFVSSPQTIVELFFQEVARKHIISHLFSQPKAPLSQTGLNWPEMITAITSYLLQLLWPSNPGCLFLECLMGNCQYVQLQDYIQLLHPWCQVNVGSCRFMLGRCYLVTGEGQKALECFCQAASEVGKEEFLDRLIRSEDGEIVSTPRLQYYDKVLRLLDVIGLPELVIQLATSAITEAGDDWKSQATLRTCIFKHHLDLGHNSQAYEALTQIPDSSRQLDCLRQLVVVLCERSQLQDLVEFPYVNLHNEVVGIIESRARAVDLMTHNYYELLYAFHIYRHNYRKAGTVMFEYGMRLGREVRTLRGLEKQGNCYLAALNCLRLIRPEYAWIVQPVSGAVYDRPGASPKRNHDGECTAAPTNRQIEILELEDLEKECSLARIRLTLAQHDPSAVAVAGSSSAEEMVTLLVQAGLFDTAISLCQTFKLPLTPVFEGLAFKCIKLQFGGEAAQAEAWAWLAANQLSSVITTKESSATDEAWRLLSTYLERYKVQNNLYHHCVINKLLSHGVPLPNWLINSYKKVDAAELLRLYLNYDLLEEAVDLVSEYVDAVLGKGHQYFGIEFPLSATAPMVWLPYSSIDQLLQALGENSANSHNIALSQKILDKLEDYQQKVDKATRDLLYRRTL
Sequence of UniProt P68402 (P68402 whole entry, looked up): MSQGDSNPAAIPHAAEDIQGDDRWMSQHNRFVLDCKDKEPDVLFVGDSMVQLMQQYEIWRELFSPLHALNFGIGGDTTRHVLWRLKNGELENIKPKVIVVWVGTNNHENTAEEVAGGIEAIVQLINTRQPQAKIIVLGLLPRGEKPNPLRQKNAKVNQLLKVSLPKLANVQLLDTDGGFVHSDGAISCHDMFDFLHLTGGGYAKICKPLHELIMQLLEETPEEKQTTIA
Sequence of UniProt Q330K2 (Q330K2 whole entry, looked up): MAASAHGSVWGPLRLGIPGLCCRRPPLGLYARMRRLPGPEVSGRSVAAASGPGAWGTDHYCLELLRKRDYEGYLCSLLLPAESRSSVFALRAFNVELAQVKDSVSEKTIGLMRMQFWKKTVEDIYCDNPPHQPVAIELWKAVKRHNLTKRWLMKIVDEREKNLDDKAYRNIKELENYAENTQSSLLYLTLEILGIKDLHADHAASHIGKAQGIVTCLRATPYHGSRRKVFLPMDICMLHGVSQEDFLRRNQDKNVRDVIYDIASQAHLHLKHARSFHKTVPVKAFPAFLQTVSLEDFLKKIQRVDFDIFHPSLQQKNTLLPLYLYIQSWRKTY
Sequence of UniProt P46087 (P46087 whole entry, looked up): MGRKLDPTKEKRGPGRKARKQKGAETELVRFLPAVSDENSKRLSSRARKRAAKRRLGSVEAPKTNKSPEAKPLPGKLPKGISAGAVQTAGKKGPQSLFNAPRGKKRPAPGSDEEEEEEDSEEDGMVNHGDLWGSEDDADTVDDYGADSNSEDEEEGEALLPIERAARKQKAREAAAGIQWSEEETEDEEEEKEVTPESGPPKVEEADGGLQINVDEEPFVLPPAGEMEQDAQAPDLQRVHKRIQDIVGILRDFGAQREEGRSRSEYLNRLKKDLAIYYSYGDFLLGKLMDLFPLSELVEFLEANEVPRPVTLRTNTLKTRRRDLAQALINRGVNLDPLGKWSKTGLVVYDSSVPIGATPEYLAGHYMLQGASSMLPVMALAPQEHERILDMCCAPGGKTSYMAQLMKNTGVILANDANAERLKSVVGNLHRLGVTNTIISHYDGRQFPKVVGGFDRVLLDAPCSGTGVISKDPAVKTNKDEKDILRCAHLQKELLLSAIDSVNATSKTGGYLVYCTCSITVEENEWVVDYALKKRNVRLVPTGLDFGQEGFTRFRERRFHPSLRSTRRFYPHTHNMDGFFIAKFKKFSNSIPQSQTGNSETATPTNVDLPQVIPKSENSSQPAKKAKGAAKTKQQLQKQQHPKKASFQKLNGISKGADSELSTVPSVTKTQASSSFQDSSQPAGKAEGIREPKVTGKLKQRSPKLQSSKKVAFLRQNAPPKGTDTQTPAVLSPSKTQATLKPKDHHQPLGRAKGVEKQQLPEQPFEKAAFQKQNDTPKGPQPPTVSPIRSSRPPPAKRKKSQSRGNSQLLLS
Sequence of UniProt O14524 (O14524 whole entry, looked up): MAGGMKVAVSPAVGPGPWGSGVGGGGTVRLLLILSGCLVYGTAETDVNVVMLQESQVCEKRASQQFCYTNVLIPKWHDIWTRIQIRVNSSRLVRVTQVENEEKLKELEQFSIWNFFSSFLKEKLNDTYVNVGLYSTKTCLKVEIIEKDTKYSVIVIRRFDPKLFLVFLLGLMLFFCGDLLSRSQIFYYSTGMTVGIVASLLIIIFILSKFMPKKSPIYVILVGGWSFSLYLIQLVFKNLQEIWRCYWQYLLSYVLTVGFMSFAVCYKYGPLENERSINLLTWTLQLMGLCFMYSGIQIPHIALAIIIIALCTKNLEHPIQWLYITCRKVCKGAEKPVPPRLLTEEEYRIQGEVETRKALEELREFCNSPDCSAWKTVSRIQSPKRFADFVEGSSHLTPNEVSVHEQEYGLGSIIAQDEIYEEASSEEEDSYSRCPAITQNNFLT

Q: For MON1B (UniProt Q7L1V2), which log2 fold change is on record?
A: 0.048 (inactive)

Q: How did the log2 fold change turn out when NEMP1 (UniProt O14524) was run?
A: -0.002 (inactive)

Q: NDUFAF6 (UniProt Q330K2) was tested. Which log2 fold change did it give?
A: -0.101 (inactive)

Q: With NFATC3 (UniProt Q12968) as the target, how does the log2 fold change read?
A: 0.058 (inactive)

Q: Which log2 fold change does the source give for MRPS15 (UniProt P82914) here?
A: 0.039 (inactive)

Q: Which log2 fold change does the source give for NUP160 (UniProt Q12769) here?
A: 0 (inactive)

Q: With NEU1 (UniProt Q99519) as the target, how does the log2 fold change read?
A: 0.028 (inactive)

Q: How did the log2 fold change turn out when OGFR (UniProt Q9NZT2) was run?
A: 0.089 (inactive)

Q: For NBN (UniProt O60934), which log2 fold change is on record?
A: 0.191 (inactive)

Q: With MYH10 isoform 3 (UniProt P35580) as the target, how does the log2 fold change read?
A: 0.002 (inactive)

Q: For MRPS24 (UniProt Q96EL2), which log2 fold change is on record?
A: 0.024 (inactive)

Q: Which log2 fold change does the source give for NOP2 isoform 4 (UniProt P46087) here?
A: 0.079 (inactive)

Q: NEDD4 isoform 4 (UniProt P46934) was tested. Which log2 fold change did it give?
A: 0.037 (inactive)

Q: NOLC1 isoform 2 (UniProt Q14978) was tested. Which log2 fold change did it give?
A: 0.153 (inactive)

Q: Which log2 fold change does the source give for PAFAH1B2 (UniProt P68402) here?
A: -0.058 (inactive)

compound: CNC(=O)C1=CC=CC=C1NC2=NC(=NC=C2Cl)NC3=C(C=C(C=C3)N4CCOCC4)OC; test: as above
In short: as §1

Q: How did the log2 fold change turn out when NUDCD2 (UniProt Q8WVJ2) was run?
A: 0.002 (inactive)

Q: NA, A0A096LPI6 was tested. Which log2 fold change did it give?
A: 0.005 (inactive)

Q: NAP1L1 (UniProt P55209) was tested. Which log2 fold change did it give?
A: 0.053 (inactive)

Q: Which log2 fold change does the source give for NCL (UniProt P19338) here?
A: -0.001 (inactive)

Q: Which log2 fold change does the source give for NUP107 (UniProt P57740) here?
A: 0.023 (inactive)

Q: Which log2 fold change does the source give for MRPL46 (UniProt Q9H2W6) here?
A: 0.29 (active)

Q: With MRPS22 (UniProt P82650) as the target, how does the log2 fold change read?
A: -0.038 (inactive)

Q: With MSTO1 (UniProt Q9BUK6) as the target, how does the log2 fold change read?
A: -0.031 (inactive)

Q: Which log2 fold change does the source give for NOL11 (UniProt Q9H8H0) here?
A: 0.007 (inactive)

Q: Which log2 fold change does the source give for NFYC (UniProt Q13952) here?
A: -0.022 (inactive)

Q: With MTMR14 (UniProt Q8NCE2) as the target, how does the log2 fold change read?
A: 0.008 (inactive)

Q: NISCH (UniProt Q9Y2I1) was tested. Which log2 fold change did it give?
A: -0.141 (inactive)

Q: With NAPG (UniProt Q99747) as the target, how does the log2 fold change read?
A: 0.031 (inactive)

Q: Which log2 fold change does the source give for NDUFA4 (UniProt O00483) here?
A: 0.009 (inactive)

Q: With NUMB (UniProt P49757) as the target, how does the log2 fold change read?
A: -0.027 (inactive)

Q: Which log2 fold change does the source give for MRPS18B (UniProt Q9Y676) here?
A: 0.007 (inactive)

Q: NUP85 (UniProt Q9BW27) was tested. Which log2 fold change did it give?
A: -0.021 (inactive)

Q: Which log2 fold change does the source give for MTHFD1 (UniProt P11586) here?
A: 0.003 (inactive)

Q: For NOSIP (UniProt Q9Y314), which log2 fold change is on record?
A: 0.05 (inactive)

Q: For NECTIN2 (UniProt Q92692), which log2 fold change is on record?
A: -0.056 (inactive)

Q: For NUP205 (UniProt Q92621), which log2 fold change is on record?
A: -0.024 (inactive)

Q: With NFATC2IP (UniProt Q8NCF5) as the target, how does the log2 fold change read?
A: 0.067 (inactive)

Q: With NRF1 isoform 4 (UniProt Q16656) as the target, how does the log2 fold change read?
A: -0.016 (inactive)

Q: MRPS12 (UniProt O15235) was tested. Which log2 fold change did it give?
A: -0.017 (inactive)

Q: How did the log2 fold change turn out when MON1B (UniProt Q7L1V2) was run?
A: -0.011 (inactive)

Q: How did the log2 fold change turn out when NEMP1 (UniProt O14524) was run?
A: -0.111 (inactive)

Q: NDUFAF6 (UniProt Q330K2) was tested. Which log2 fold change did it give?
A: 0.038 (inactive)

Q: NFATC3 (UniProt Q12968) was tested. Which log2 fold change did it give?
A: -0.103 (inactive)

Q: How did the log2 fold change turn out when MRPS15 (UniProt P82914) was run?
A: -0.07 (inactive)

Q: Which log2 fold change does the source give for NUP160 (UniProt Q12769) here?
A: 0.004 (inactive)

Q: For NEU1 (UniProt Q99519), which log2 fold change is on record?
A: -0.113 (inactive)

Q: OGFR (UniProt Q9NZT2) was tested. Which log2 fold change did it give?
A: -0.028 (inactive)

Q: NBN (UniProt O60934) was tested. Which log2 fold change did it give?
A: -0.065 (inactive)

Q: How did the log2 fold change turn out when MYH10 isoform 3 (UniProt P35580) was run?
A: 0.024 (inactive)

Q: MRPS24 (UniProt Q96EL2) was tested. Which log2 fold change did it give?
A: 0.067 (inactive)

Q: How did the log2 fold change turn out when NOP2 isoform 4 (UniProt P46087) was run?
A: 0.064 (inactive)

Q: For NEDD4 isoform 4 (UniProt P46934), which log2 fold change is on record?
A: 0.041 (inactive)

Q: How did the log2 fold change turn out when NOLC1 isoform 2 (UniProt Q14978) was run?
A: -0.122 (inactive)

Q: PAFAH1B2 (UniProt P68402) was tested. Which log2 fold change did it give?
A: -0.029 (inactive)

compound: CNC(=O)c1ccc(Nc2ncc(C(F)(F)F)c(NCc3nccnc3N(C)S(C)(=O)=O)n2)cc1 [defactinib]; test: as above
In short: as §1

Q: NUDCD2 (UniProt Q8WVJ2) was tested. Which log2 fold change did it give?
A: -0.256 (inactive)

Q: For NA, A0A096LPI6, which log2 fold change is on record?
A: 0 (inactive)

Q: How did the log2 fold change turn out when NAP1L1 (UniProt P55209) was run?
A: -0.008 (inactive)

Q: For NCL (UniProt P19338), which log2 fold change is on record?
A: 0.354 (inactive)

Q: For NUP107 (UniProt P57740), which log2 fold change is on record?
A: -0.081 (inactive)

Q: With MRPL46 (UniProt Q9H2W6) as the target, how does the log2 fold change read?
A: 0.043 (inactive)

Q: MRPS22 (UniProt P82650) was tested. Which log2 fold change did it give?
A: 0.058 (inactive)

Q: Which log2 fold change does the source give for MSTO1 (UniProt Q9BUK6) here?
A: -0.045 (inactive)

Q: With NOL11 (UniProt Q9H8H0) as the target, how does the log2 fold change read?
A: 0.186 (inactive)

Q: For NFYC (UniProt Q13952), which log2 fold change is on record?
A: -0.022 (inactive)

Q: With MTMR14 (UniProt Q8NCE2) as the target, how does the log2 fold change read?
A: -0.058 (inactive)

Q: How did the log2 fold change turn out when NISCH (UniProt Q9Y2I1) was run?
A: -0.128 (inactive)

Q: For NAPG (UniProt Q99747), which log2 fold change is on record?
A: -0.159 (inactive)

Q: NDUFA4 (UniProt O00483) was tested. Which log2 fold change did it give?
A: -0.03 (inactive)

Q: For NUMB (UniProt P49757), which log2 fold change is on record?
A: -0.044 (inactive)

Q: Which log2 fold change does the source give for MRPS18B (UniProt Q9Y676) here?
A: -0.016 (inactive)

Q: For NUP85 (UniProt Q9BW27), which log2 fold change is on record?
A: -0.097 (inactive)

Q: MTHFD1 (UniProt P11586) was tested. Which log2 fold change did it give?
A: -0.046 (inactive)

Q: With NOSIP (UniProt Q9Y314) as the target, how does the log2 fold change read?
A: -0.199 (inactive)

Q: With NECTIN2 (UniProt Q92692) as the target, how does the log2 fold change read?
A: -0.013 (inactive)

Q: How did the log2 fold change turn out when NUP205 (UniProt Q92621) was run?
A: -0.132 (inactive)

Q: For NFATC2IP (UniProt Q8NCF5), which log2 fold change is on record?
A: -0.122 (inactive)

Q: For NRF1 isoform 4 (UniProt Q16656), which log2 fold change is on record?
A: -0.34 (active)

Q: How did the log2 fold change turn out when MRPS12 (UniProt O15235) was run?
A: 0.119 (inactive)

Q: How did the log2 fold change turn out when MON1B (UniProt Q7L1V2) was run?
A: 0.016 (inactive)

Q: How did the log2 fold change turn out when NEMP1 (UniProt O14524) was run?
A: 0.021 (inactive)

Q: How did the log2 fold change turn out when NDUFAF6 (UniProt Q330K2) was run?
A: -0.04 (inactive)

Q: Which log2 fold change does the source give for NFATC3 (UniProt Q12968) here?
A: -0.208 (inactive)

Q: For MRPS15 (UniProt P82914), which log2 fold change is on record?
A: 0.035 (inactive)

Q: For NUP160 (UniProt Q12769), which log2 fold change is on record?
A: -0.11 (inactive)

Q: For NEU1 (UniProt Q99519), which log2 fold change is on record?
A: -0.011 (inactive)

Q: For OGFR (UniProt Q9NZT2), which log2 fold change is on record?
A: -0.094 (inactive)

Q: How did the log2 fold change turn out when NBN (UniProt O60934) was run?
A: -0.159 (inactive)

Q: For MYH10 isoform 3 (UniProt P35580), which log2 fold change is on record?
A: -0.039 (inactive)

Q: For MRPS24 (UniProt Q96EL2), which log2 fold change is on record?
A: 0.041 (inactive)

Q: NOP2 isoform 4 (UniProt P46087) was tested. Which log2 fold change did it give?
A: 1.26 (active)

Q: How did the log2 fold change turn out when NEDD4 isoform 4 (UniProt P46934) was run?
A: -0.108 (inactive)

Q: Which log2 fold change does the source give for NOLC1 isoform 2 (UniProt Q14978) here?
A: -0.346 (active)

Q: For PAFAH1B2 (UniProt P68402), which log2 fold change is on record?
A: 0.022 (inactive)
